A selection: hits, their analogues and other compounds. The true share with any hit is near 3.9%.
Peg3 prom inh-1: Peg3 promoter-driven luciferase inhibitors, primary screen, cell-based, HeLa, luciferase luminescence; HeLa PEG-Prom luciferase reporter, overnight; inhibition, % at 20 µM; 360,000 tested, 1.7% active; AID 588405, 2011;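 active = inhibition of at least 50% at 20 µM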
KKLEB cytotox: cytotoxicity in KKLEB CF airway cells, primary screen, cytotoxicity control for CF NF-kB inhibitor project, cell-based, uHTS, fluorescence assay plates; KKLEB CF airway cells viability, ATPlite luminescence, overnight; hits give low values; cells stimulated with P. aeruginosa culture filtrate; activity change (cytotoxicity), % at 5 µM; 360,000 tested, 0.36% active;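 active = corrected activity change at or below -50% at 5 µM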
TWEAK Fn14 block: inhibitors of TWEAK-Fn14 signaling, primary screen, luciferase reporter cells, uHTS. inhibition, % at 10 µM. 360,000 tested, 2% active. TWEAK-stimulated Fn14 reporter cells, luciferase luminescence, 8 h; in the data active = inhibition above about 50%
TROY signal inh: inhibitors of TROY-driven NF-kB signaling, primary screen, Q293 LMP1-TROYcd cells, NF-kB luciferase, uHTS; inhibition, % at 10 µM; 360,000 tested, 0.98% active; Q293 LMP1-TROYcd NF-kB luciferase reporter, 4 h;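 active = compounds whose plate-normalised and pattern-corrected inhibition of the luciferase reporter signal at the single screening dose is 50% or more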
CF NFkB inh: inhibitors of PAF-induced NF-kB signaling, primary screen, cell-based, GFP fluorescence, uHTS | AID 588850, 2011 | KKLEB NF-kB-GFP reporter, GFP fluorescence overnight | inhibition, % at 5 µM | 360,000 tested, 0.86% active;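 active = at least 50% inhibition at 5 µM, scaled per plate between neutral and stimulator controls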;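 also: PAF is a Pseudomonas aeruginosa culture filtrate used as stimulus; plate controls were PAF-stimulated DMSO wells for no effect and unstimulated DMSO wells for full effect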
HIF-2a inh: HIF-2a reporter inhibitors, primary screen, luminescence, 786-0 RCC cells | 786-0 RCC cells HIF-2a reporter, luciferase luminescence, overnight | inhibition, % at 18.8 µM | 360,000 tested, 0.72% active | AID 624352, 2012;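 active = inhibition of the luminescence signal of 40% or more relative to plate controls, in a single-dose primary screen at 18.75 µM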
Peg3 prom inh-2: Peg3 promoter reporter inhibitors, retest, confirmation, cell-based, HeLa, luciferase reporter, single concentration | shares compounds with Peg3 prom inh-1 | HeLa PEG-Prom luciferase reporter, luminescence, overnight | inhibition, % at 20 µM | 1,300 tested, 84% active | AID 602417, 2012;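 active = at 20 µM dose, 40% or more inhibition averaged across four replicates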
CF NFkB inh conf: inhibitors of PAF-induced NF-kB signaling, retest, confirmation, cell-based, GFP fluorescence, single concentration | shares compounds with CF NFkB inh | KKLEB CF airway cells, overnight | inhibition, % at 5 µM | 1,300 tested, 64% active | AID 602472, 2012; in the data active = inhibition above about 40%;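 also: stimulus PAF is a Pseudomonas aeruginosa filtrate and not platelet activating factor; plate controls were DMSO wells with stimulus for no effect and unstimulated DMSO wells for full effect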
Mdm2-MdmX confirm: retested Mdm2-MdmX interaction blockers, confirmation, cell-based, luminescence, single concentration, set 2. shares compounds with HIF-2a inh. SaOS-2 split-luciferase Mdm2/MdmX complementation. inhibition, % at 8 µM. 740 tested, 99% active. AID 504601, 2011;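 active = mean inhibition of the luminescence signal across two replicates at or above 26 percent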
HIF-2a inh conf: HIF-2a reporter inhibitor retest, confirmation, luminescence, 786-0 RCC cells | shares compounds with HIF-2a inh | HIF-2a luciferase reporter luminescence, overnight | inhibition, % at 18.8 µM | 1,800 tested, 56% active | AID 651580, 2012;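 active = mean inhibition across four replicates of at least 40 percent at the single tested concentration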
HIF-1a cs: HIF-1a luciferase reporter signal reduction – MiaPaCa-2 cells, single concentration, counter-screen for HIF-2a inhibitor project, confirmation; inhibition, % at 18.8 µM; 1,800 tested, 72% active; shares compounds with HIF-2a inh; AID 651589, 2012; MiaPaCa-2 HIF-1a luciferase reporter, desferoxamine, overnight;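 active = mean inhibition of the reporter signal across four replicates at the single tested dose of 50% or more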
Numbers without * were called inactive; · = not tested or not shown.

SMILES | Peg3 prom inh-1 | KKLEB cytotox | TWEAK Fn14 block | TROY signal inh | CF NFkB inh | HIF-2a inh | Peg3 prom inh-2 | HIF-2a inh conf | HIF-1a cs | others
O=C(Nc1ccc(Cl)c(Cl)c1)Nc1ccccc1O | -272 | 17 | 19 | 2 | 19 | -345 | · | · | ·
Cc1ccccc1NC(=O)c1ccccc1O | -80 | -4 | 0 | -23 | -18 | -106 | · | · | ·
Cc1nn(-c2ccccc2Cl)c(Cl)c1/C=N/Nc1nc2ccccc2s1 | 72* | 1 | 108* | 95* | -9 | 74* | 75* | 84* | 92* | Mdm2-MdmX confirm=98*
Cc1ccc2nc(-c3ccccc3)cn2c1 | 89* | 5 | 105* | 85* | -14 | 73* | 78* | 89* | 84*
O=[N+]([O-])c1cc(Cl)cc(/C=N\Nc2ccccn2)c1O | 55* | -93* | -3 | -12 | 85* | 8 | 55* | · | · | Mdm2-MdmX confirm=88*
Cc1c(C#N)c(N)nc2c3c(sc12)NC(=O)CC3c1ccc(Cl)cc1 (stereo unspecified) | 68* | 0 | 15 | 11 | -39 | 40* | 48* | 18 | 17
CC(=O)Nc1ccc(NC(=O)C2CC(=O)N=C(N)S2)cc1 (stereo unspecified) | 8 | -15 | 4 | -4 | 10 | 9 | · | · | ·
O=c1c(Cl)c(N2CCCCC2)cnn1-c1nc2ccccc2[nH]1 | 88* | -56* | 104* | 82* | 4 | 70* | 67* | 79* | 86*
O=C1CCCCC1Sc1nnc(-c2ccc3c(c2)OCO3)o1 (stereo unspecified) | 85* | -5 | 104* | 87* | -4 | 69* | 74* | 86* | 92*
Cc1cc(C)c2nc(NNC(=O)c3ccc(S(=O)(=O)N4CCCC(C)C4)cc3)sc2c1 (stereo unspecified) | 66* | 3 | -14 | 7 | 11 | -7 | 75* | · | · | Mdm2-MdmX confirm=86*
CN(C)c1ccc(Nc2nc(N)c3ccccc3n2)cc1 | 63* | -62* | 95* | 67* | -19 | 47* | 65* | 79* | 45
C=CCNc1nc(NCCCN2CCCC2=O)c2sc(-c3ccccc3)cc2n1 | -15 | -24 | -110 | -44 | 27 | -131 | · | · | ·
Nc1nc(CCl)nc(Nc2cccc3ccccc23)n1 | 64* | -80* | 23 | 6 | 83* | 40* | 72* | · | · | Mdm2-MdmX confirm=102*
CC(=O)Nc1ccc(NC(=O)c2nc(S(=O)(=O)Cc3cccc(C)c3)ncc2Cl)cc1 | 102* | -31 | 70* | 75* | 102* | -23 | 96* | · | · | CF NFkB inh conf=82*;Mdm2-MdmX confirm=103*
Nc1cc(Oc2ccc(Cl)cc2Cl)nc(N)n1 | -9 | -4 | 11 | -1 | -19 | -29 | · | · | ·
CCC1CCCCN1C(=O)COC(=O)CN(C)S(=O)(=O)c1ccc(NC(C)=O)cc1 (stereo unspecified) | 8 | 16 | -1 | -10 | -26 | 15 | · | · | ·
O=c1c2c(C(F)(F)F)cc(C(F)(F)F)nc2[nH]n1-c1ccccc1 | 3 | -41 | -15 | 10 | 39 | -1 | · | · | ·
C/C(=N\NC(=O)C1CC1)c1ccc(Cl)c(Cl)c1 | -51 | 2 | -38 | -24 | 10 | -102 | · | · | ·
CCc1ccccc1NC(=O)CN(C)C(=O)Cn1cnc2ccc(Cl)cc2c1=O | 10 | 16 | -8 | -20 | -26 | 4 | · | · | ·
COc1ccccc1N(C(=O)CCl)c1cn(C(C)=O)c2ccccc12 | 67* | -102* | 73* | -13 | 89* | 48* | 72* | 44* | 49 | Mdm2-MdmX confirm=103*
COc1ccc(Oc2ccc(/C=N/NC(=O)c3cccnc3)cc2[N+](=O)[O-])cc1 | -15 | -2 | 8 | -13 | -14 | 0 | · | · | ·
Cc1cccc(NC(=O)c2nc[nH]c2C(=O)NCCCCNC(=O)c2[nH]cnc2C(=O)Nc2cccc(C)c2)c1 | 78* | -39 | 34 | 5 | 56* | 7 | 37 | · | · | CF NFkB inh conf=33
CN(C)S(=O)(=O)c1cccc(NC(=O)CSc2nc3c(cc2C#N)C(=O)CC(C)(C)C3)c1 | 60* | -20 | 37 | 39 | 58* | -12 | 60* | · | · | CF NFkB inh conf=35
CCCC(=O)NC(c1ccc(OC)cc1)c1ccc2cccnc2c1O (stereo unspecified) | 55* | -18 | 14 | 5 | 10 | 13 | 71* | · | · | Mdm2-MdmX confirm=86*
O=[N+]([O-])c1ccc(O)c(/C=N/n2cnnc2)c1 | 3 | 16 | 5 | 15 | 7 | 5 | · | · | ·
SMILES | Peg3 prom inh-1 | KKLEB cytotox | TWEAK Fn14 block | TROY signal inh | CF NFkB inh | HIF-2a inh | Peg3 prom inh-2 | HIF-2a inh conf | HIF-1a cs | others
CS(=O)(=O)c1ccc2nc(NC(=O)Nc3ccc(Cl)c(Cl)c3)sc2c1 | 41 | -7 | -20 | 12 | 25 | 5 | · | · | ·
Cc1ccc2nc(NC(=O)c3ccco3)sc2c1 | 69* | -23 | 98* | 62* | -13 | 48* | 31 | 71* | 68*
CC1CCCCN1C(=O)c1cccc(NC2=C(Cl)C(=O)N(Cc3ccccc3)C2=O)c1 (stereo unspecified) | 52* | -44 | 19 | 27 | 57* | 18 | 54* | · | · | CF NFkB inh conf=-104
CN(C)c1cccc(NC(=O)C2Cc3c(-c4ccccc4Oc4ccccc4)ccnc3O2)c1 (stereo unspecified) | 31 | -8 | 8 | 25 | 12 | 23 | · | · | ·
O=C(O)c1ccccc1NS(=O)(=O)c1ccc(NN=Cc2ccccc2F)c([N+](=O)[O-])c1 | -4 | 9 | -17 | 43 | 20 | 3 | · | · | ·
CCOC(=O)C(NC(=O)c1ccccc1)C(C)(C)SCc1ccccc1 (stereo unspecified) | 12 | -15 | 25 | 13 | -9 | 5 | · | · | ·
CC(C)C(NC(=O)C(Cc1ccccc1)NC(=O)OCc1ccccc1)C(=O)O (stereo unspecified) | -2 | 1 | 12 | -17 | -5 | 18 | · | · | ·
Cc1ccc(NC(=O)CS(=O)CC(=O)NC2CCN(Cc3ccccc3)CC2)c(C)c1 (stereo unspecified) | 8 | -3 | 5 | -7 | 0 | 4 | · | · | ·
